Shown are actives, neighbours in structure and some others; about 19% of the full set was active somewhere.
AMA1 RON2 block: qHTS for Inhibitors of AMA1-RON; Towards Development of Antimalarial Drug Lead: Primary Screen | Plasmodium falciparum AMA1 (3D7) - RON2 peptide interaction | actives 0.2% (n = 360,000) | AID 720542, 2013 | AlphaScreen AMA1-biotinylated RON2 peptide binding | Potency, µM (highest dose often 58.2 µM), usual class: inhibitors; note: nearly all actives have a fitted effect of over 45% in size
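AMA1 (3D7) with his tag at 25 nM final met compounds first, then biotinylated RON2 peptide at 25 nM; detection used donor plus acceptor beads, 10 µg/mL apiece, read by AlphaScreen after 30 min at room temperature.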
Pf growth 96h: Primary qHTS for delayed death inhibitors of the malarial parasite plastid, 96 hour incubation; Potency, µM (titrated, usually from 28.7 µM), hits mostly inhibitors; P. falciparum luciferase reporter growth, 96 h; actives 6.9% (n = 320,000)
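Luminescence readout: decreased luciferase signal marks inhibited growth of reporter-expressing P. falciparum in infected red cells (2% hematocrit, 0.05% parasitemia final), exposed to compound two generations (96 h, 37 C, 5% CO2).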
CHX counter: Cycloheximide Counterscreen for Small Molecule Inhibitors of Shiga Toxin | cell reporter, cycloheximide protein synthesis inhibition counterscreen | max response, % | actives 12% (n = 300,000) | AID 2314, 2010; in the data active = max response mostly above about 13%, no sharp cut-off; inactive = mostly below about 14%; note: read at 38.3 µM for the half of the compounds with a filed dose
Shiga inhibitor: A qHTS for Small Molecule Inhibitors of Shiga Toxin; Vero cells, Shiga toxin protein synthesis inhibition reporter; actives 9.2% (n = 290,000); inhibition, % at 38.7 µM; in the data active = inhibition mostly above about 28%, no sharp cut-off; inactive = mostly below about 43%
SARS PLpro yeast: qHTS of Yeast-based Assay for SARS-CoV PLP. AID 485353, 2010. actives 0.19% (n = 330,000). Potency, µM (highest dose often 32.9 µM), hits mostly activators. S. cerevisiae expressing SARS-CoV PLpro, growth rescue; calls by dose curve; note: nearly all actives have a fitted effect of over 55% in size
Pf growth 48h: Primary qHTS for delayed death inhibitors of the malarial parasite plastid, 48 hour incubation; P. falciparum luciferase growth in erythrocytes, 48 h; Potency, µM (highest dose often 28.7 µM), actives largely listed as inhibitors; actives 5.9% (n = 310,000)
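Firefly luciferase activity from engineered P. falciparum reports growth; inhibitors lower the luminescent signal. Cultures contained 2% hematocrit erythrocytes at 0.1% final parasitemia.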
Large screens that a line does not name were inactive. Unless noted, calls come from the whole dose curve; as a rule, active = well fitted curve in the direction sought with a large enough effect; inconclusive = small, poorly fitted or top-dose-only effect, or another doubt; inactive = no such curve, though single readings can be large; an effect the other way counts as inactive or inconclusive.

OC(CN1CCN(c2ccc(F)cc2)CC1)c1ccc(Cl)cc1 (stereo not drawn)	Pf growth 96h 13µM (no result: Pf growth 48h)
Cc1cc(NC(=O)COc2ccc(C)c(C)c2)no1	Pf growth 96h inconclusive, CHX counter 39, Shiga inhibitor 65
CCS(=O)c1ccccc1C(=O)OC(C)C(=O)Nc1ccc(S(=O)(=O)N2CCCC2)cc1 (stereo not drawn)	Pf growth 96h inconclusive, Pf growth 48h inconclusive (no result: CHX counter, Shiga inhibitor)
Clc1ccc(CCNc2ncnc3nc[nH]c23)cc1	Pf growth 96h inconclusive
C=CCn1nc(-c2ccccc2)cc1C(=O)OCC	none (no result: Pf growth 96h, CHX counter, Shiga inhibitor, SARS PLpro yeast, Pf growth 48h)
CCOC(=O)CSC1=C(C#N)C(c2ccco2)C(C(=O)Nc2cccc(C(F)(F)F)c2)=C(C)N1 (stereo not drawn)	Pf growth 48h 10µM
O=S(=O)(/C=C/c1ccccc1)Oc1ccccc1	Pf growth 96h 3.29µM, CHX counter 28.4 (no result: Pf growth 48h)
Cc1ccc(CS(=O)Cc2ccc(C(=O)N3CCN(C4CCCCC4)CC3)o2)cc1 (stereo not drawn)	none
Cc1cccc(NC(=O)c2nc[nH]c2C(=O)N[C@@H](Cc2ccccc2)C(=O)OC(C)(C)C)c1	Pf growth 96h 12µM, Pf growth 48h inconclusive
CCN1C(=O)[C@H]2[C@@H](c3ccc(Cl)cc3)N3C(=O)CN(CC4CC4)C(=O)[C@@]3(Cc3ccccc3)[C@H]2C1=O	none
COc1ccc(/C=N/n2nnnc2N)c(OC)c1	CHX counter 23, Shiga inhibitor 28
C/C(=N/Nc1ccccc1[N+](=O)[O-])c1ccc(C)c([N+](=O)[O-])c1	CHX counter 16, Pf growth 48h inconclusive
Cc1c(/C=N/O)sc2ccccc12	Pf growth 48h inconclusive
CC(C)c1cc(C(=O)N/N=C/c2ccoc2)cs1	CHX counter 42, Shiga inhibitor 74
CC(C)c1cc(Cn2c3ccccc3c(=O)n2C(C)Cn2cc(CCCC#N)nn2)on1 (stereo not drawn)	none (no result: Pf growth 96h, CHX counter, Shiga inhibitor, SARS PLpro yeast, Pf growth 48h)
CCCCNC(=O)c1ccc(Cn2c(=S)[nH]c3c([nH]c4ccc(OC)cc43)c2=O)cc1	Pf growth 96h inconclusive, Pf growth 48h inconclusive
Cc1cccc(N(Cc2ccccc2F)S(C)(=O)=O)c1	Pf growth 96h 9.3µM
COc1cccc(CNC(=O)[C@@H](C)N2C(=O)N3CCc4c([nH]c5ccc(OC)cc45)C3(C)C2=O)c1 (stereo partly drawn)	Pf growth 96h inconclusive
O=C(CCc1nnc2ccc(NCc3ccco3)nn12)Nc1ccccc1F	none
CCN(C(=O)COC(=O)c1ccccc1NCCO)c1cccc2ccccc12	Pf growth 96h 10µM, Pf growth 48h inconclusive (no result: CHX counter, Shiga inhibitor, SARS PLpro yeast)
Cc1c(Cl)cccc1Nc1nc(N)nc(CSCCO)n1	none (no result: Pf growth 96h)
Cc1c([N+](=O)[O-])nnn1-c1cc(Cl)cc(Cl)c1	none
COc1ccccc1Nc1nc(N)nc(CN2CCN(c3ccccc3)CC2)n1	none (no result: Pf growth 96h)
FC(F)(F)c1ccc(Cl)c(NC(=S)N/N=C/c2ccccc2Cl)c1	Pf growth 96h 1.5µM, Pf growth 48h inconclusive
Cc1oc(-c2ccc(Cl)cc2)cc1C(=O)O	CHX counter 42.8
CCCCCC/C(=N/O)c1ccccn1	Pf growth 96h inconclusive, Pf growth 48h 12µM
CC1=C(C(=O)Nc2ccccc2)C(c2ccncc2)C(C#N)=C(SCC(=O)NC(C)C)N1 (stereo not drawn)	Pf growth 48h 10.4µM
CSc1cccc(NC(=O)c2ccc(Cl)nc2)c1	Pf growth 96h inconclusive, CHX counter 40.2, Shiga inhibitor 61.1, Pf growth 48h inconclusive
C/C(=N/NC(=O)c1ccc(C(C)(C)C)cc1)c1ccccn1	none (no result: Pf growth 96h, CHX counter, Shiga inhibitor, SARS PLpro yeast, Pf growth 48h)
Cc1cc2ncn(/N=C/c3ccc([N+](=O)[O-])o3)c2cc1C	Pf growth 96h 4.65µM, Pf growth 48h inconclusive
Cc1cc(OCC(O)CN2CCCC2)ccc1C(C)C (stereo not drawn)	Pf growth 48h inconclusive
O=C(NC1CCCC1)C1C2C=CC(C2)C1C(=O)N1CCOCC1 (stereo not drawn)	Pf growth 96h 9.28µM
COc1ccc(NS(=O)(=O)c2cccc(C(=O)NCC(c3ccc(OC)cc3)N3CCCCC3)c2)cc1 (stereo not drawn)	none (no result: Pf growth 96h, CHX counter, Shiga inhibitor, SARS PLpro yeast, Pf growth 48h)
OC1CCN(Cc2cccc3ccccc23)CC1	none
Cc1nn(C)cc1C(=O)Nc1c(C)nn(Cc2ccccc2Cl)c1C	Pf growth 96h inconclusive
CC1(C)CC(=O)C(=CN2CCOCC2)C(=O)C1	Pf growth 96h inconclusive
O=C(O)CCC(=O)N1N=C(c2ccccc2)CC1c1cccs1 (stereo not drawn)	none
CC(C)NC(=O)c1ccc2c3n(nc2c1)-c1ccc(Cl)cc1CO3	CHX counter 21.3, Shiga inhibitor 59.6
Cc1cccc(N(C(=O)Nc2ccc(Cl)cc2)C2=NCC(C)S2)n1 (stereo not drawn)	Pf growth 96h inconclusive, CHX counter 20
FC(F)(F)c1ccc(C2[C@H]3CN(Cc4ccc(-c5ccccc5)cc4)[C@H](c4ccccc4)C34CC2(c2ccccc2)C4)cc1 (stereo partly drawn)	Pf growth 48h inconclusive
Cc1cccc2nc(CSc3nc4cc([N+](=O)[O-])ccc4s3)cn12	Pf growth 96h inconclusive
CCn1c(SCC(=O)N2CCOCC2)nnc1-c1cccs1	Pf growth 96h 12µM
O=C(N/N=C/c1ccc(OC(=O)c2ccccc2)cc1)c1cccnc1	Pf growth 96h inconclusive
O=C(Nc1cccc(O)c1)c1ccc(NC(=O)C2CCCO2)cc1 (stereo not drawn)	CHX counter 47, Shiga inhibitor 110
Cc1ccc(C(=O)c2oc3ccccc3c2NC(=O)c2cc(-c3cc(C)ccc3O)n[nH]2)cc1	Pf growth 96h 0.33µM, Pf growth 48h 0.33µM
CC(/C=N\NC(=O)c1cc(C)oc1C)=C\c1ccccc1	CHX counter 22
O=C(c1ccc(NS(=O)(=O)c2cccc(F)c2)cc1)N1CCCCC1	none

High-throughput results from PubChem.
